An excerpt weighted towards active compounds, which were near 2.4% of everything screened.
D2 antagonist: HTS Assay for Allosteric Antagonists of the Human D2 Dopamine Receptor: Primary Screen for Antagonists; hit rate 2% among 340,000; inhibition, % at 10 µM; HEK293 TREx D2 cells, calcium flux, dopamine EC80; in the data active = inhibition above about 30%; inactive = below that, where a call was filed; also: 0% is about no effect
Target sequence (P14416 whole entry, looked up): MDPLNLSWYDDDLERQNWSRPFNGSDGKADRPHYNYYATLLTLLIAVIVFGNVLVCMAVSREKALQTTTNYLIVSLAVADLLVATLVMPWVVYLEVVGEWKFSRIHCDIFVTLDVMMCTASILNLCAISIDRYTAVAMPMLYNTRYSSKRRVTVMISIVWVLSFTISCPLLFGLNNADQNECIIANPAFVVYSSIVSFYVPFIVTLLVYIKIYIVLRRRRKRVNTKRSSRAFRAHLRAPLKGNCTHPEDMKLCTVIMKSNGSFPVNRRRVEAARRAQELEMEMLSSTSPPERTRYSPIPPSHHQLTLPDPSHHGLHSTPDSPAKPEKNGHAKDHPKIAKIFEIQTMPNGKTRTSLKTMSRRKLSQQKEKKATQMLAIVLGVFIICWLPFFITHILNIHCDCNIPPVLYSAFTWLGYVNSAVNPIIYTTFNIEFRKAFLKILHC
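Inhibition of EC80 dopamine-driven calcium flux, recorded kinetically, defines activity here; cells are a tetracycline-induced HEK293 T-REx line expressing force-coupled D2.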
D2 PAM-1: HTS Assay for Positive Allosteric Modulators of the Human D2 Dopamine Receptor: Primary Screen for Potentiators. D(2) dopamine receptor (Homo sapiens), P14416. potentiation, % at 10 µM. HEK293 T-REx D2, calcium flux, EC20 dopamine potentiation. hit rate 0.34% among 340,000;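 active = potentiation over 3 SD above the plate norm, cut at about 30% in these data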; also: 0% is about no effect
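Calcium flux readout, no-wash dye, 1 read/s. Inducible HEK293 Trex D2 line, overnight 30 C. Compound alone 180 s (agonist flags), then EC20 dopamine, another 180 s to score potentiation.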
D2 ag-1: HTS Assay for Allosteric Agonists of the Human D2 Dopamine Receptor: Primary Screen for Agonists; HEK293 T-REx D2 cells, calcium flux agonist mode; activation, % at 2 µM; hit rate 0.53% among 340,000;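 active = activation over 3 SD above normal in the single-dose calcium agonist read, cut at about 30% in these data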; also: 0% is about no effect
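Tetracycline-induced HEK293 Trex cells with D2 receptor force-coupled to calcium signaling, plated overnight at 30 C and loaded with no-wash calcium dye. Calcium flux read kinetically for 180 s after compound addition; responses flag agonists.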
D2 PAM-2: Beta-Arrestin HTS for Positive Allosteric Modulators of the Human D2 Dopamine Receptor: Potentiators. hit rate 0.23% among 360,000. D(2) dopamine receptor (Homo sapiens), P14416. DiscoveRx D2 beta-arrestin cells, luminescence, 90 min; 100% = 57 uM dopamine signal. AID 624464, 2012. potentiation, % (concentration not given with the values); in the data active = potentiation above about 50%
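PathHunter D2 cells, attached overnight at 37 deg C, received compound in DMSO plus dopamine at EC20 (50 nM final) for 90 min at 37 deg C. Beta-arrestin recruitment was read as luminescence after 1 h with detection reagent at ambient temperature.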
D2 ag-2: Beta-Arrestin HTS for Positive Allosteric Modulators of the Human D2 Dopamine Receptor: Agonists. AID 624465, 2012. D(2) dopamine receptor (Homo sapiens), P14416. activation, % (test concentration not listed). hit rate 0.084% among 360,000. DiscoveRx PathHunter D2 beta-arrestin, luminescence, 90 min; 100% = 57 uM dopamine signal; in the data active = activation above about 40%
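Agonist mode: compounds alone added to overnight-plated D2 PathHunter cells for 90 min at 37 C, with 57 uM final dopamine (EC100) defining full response. Beta-arrestin recruitment detected by chemiluminescent reagent, read after 1 h at ambient temperature.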
Active calls of the source: *; ? = inconclusive; . = not tested or not shown.

SMILES | D2 antagonist | D2 PAM-1 | D2 ag-1 | D2 PAM-2 | D2 ag-2
Nc1ncc(Br)cc1S(=O)(=O)NCCC(=O)NCc1ccc(F)cc1 | -20.0 | -2.6 | 0.2 | -14.3 | 0.6
Cc1ccc(NC(=S)NC2CCN(Cc3ccccc3)CC2)cc1C | 77.6* | -24.4 | 3.1 | ? | -8.7
COc1cccc(N2CCN(c3c4c(nc5nncn35)CCC4)CC2)c1 | . | 10.3 | 0.7 | . | .
Cc1cc2c(c3oc(=O)c4ccccc4c13)CN(Cc1ccc(F)cc1)CO2 | . | -15.1 | -0.6 | . | .
CCOc1ncccc1C(=O)Nc1nnc(C2CC2)s1 | -26.8 | 37.0* | 2.3 | -22.7 | 0.3
COc1ccc(CCNC(=O)CCc2c(C)nc3cc(-c4ccc(Cl)cc4)nn3c2C)c(OC)c1 | . | . | 0.4 | . | .
COc1ccccc1N1CCN(Cc2nc(N)nc(Nc3ccc(C)c(Cl)c3)n2)CC1 | 54.8* | . | 0.6 | -7.2 | 1.4
Cc1ccc(C2(C(F)(F)F)NC(=O)N3C(=C2C#N)Nc2ccccc23)cc1 (stereo unspecified) | -11.3 | -4.1 | 0.3 | -2.0 | -2.8
Cc1cc(C)c(NC(=O)CCCN2C(=O)COc3ccc(C)cc32)c(C)c1 | . | 18.5 | -1.2 | . | .
COc1ccccc1C(=O)n1nc(-c2ccccc2)nc1NCc1ccc(Cl)cc1 | . | -16.2 | 1.5 | . | .
OC1CCN(Cc2ccc(OCc3ccccc3)cc2)CC1 | 4.9 | -8.3 | -0.9 | -17.7 | 5.0
N/C(=N\OC(=O)c1ccc([N+](=O)[O-])cc1)c1ccc(Br)cc1 | -15.5 | 3.9 | -0.2 | 7.4 | 13.8
CC(C)(C)C1CCC(C(=O)OCC(=O)Nc2ccc3[nH]c(=O)[nH]c3c2)CC1 (stereo unspecified) | 8.2 | 20.4 | 1.0 | -4.1 | -1.0
Cc1ccc(NC(=O)COC(=O)c2cccc3c2C(=O)c2ccccc2C3=O)c(C)c1 | -16.0 | -9.1 | -1.3 | 56.1* | 10.2
O=S(=O)(c1ccccc1)c1cc(O)ccc1O | 1.8 | 11.9 | 0.7 | -0.5 | ?
Cc1c(C(=O)Nc2cccc(Cl)c2)sc2nc3n(c(=O)c12)N=C(c1cccc(Br)c1)CS3 | . | -7.1 | -0.4 | . | .
CCCCC[n+]1ccn(-c2nc3ccccc3nc2[N-]S(=O)(=O)c2ccc(C)cc2)c1 | 37.7* | -2.4 | 0.3 | -10.3 | -2.3
CNC(=O)c1c(NC(=O)c2ccc(S(=O)(=O)N(C)c3ccccc3)cc2)sc2c1CCN(C(C)C)C2 | 19.2 | -2.6 | 84.4* | 15.2 | -2.1
CN(Cc1ccccc1)C(=O)CC(=O)N(C)Cc1ccccc1 | 7.1 | 33.6* | 0.5 | -0.4 | 1.5
O=C(CSC1=NCCN1)Nc1ccccc1[N+](=O)[O-] | -4.7 | -17.0 | -0.4 | -14.9 | -8.9
CC(C)c1ccc(OCC(O)CN2CCN(c3ccc(F)cc3)CC2)cc1 (stereo unspecified) | . | -16.2 | 28.8 | . | .
Cc1cc(F)ccc1Oc1cc(NN2CCCCC2)c([N+](=O)[O-])cc1[N+](=O)[O-] | 30.4* | 1.1 | -0.4 | -5.6 | -0.4
COc1ccccc1N1CCN(C2CCN(C(=O)c3cc(OC)c(OC)c(OC)c3)CC2)CC1 | 4.2 | -16.4 | 3.3 | -10.6 | 2.9
Cc1cccc2c1N(CCOc1ccccc1Cl)C(=O)C2=O | 30.4* | -8.4 | -1.1 | -36.2 | -14.0
CCOCCCN(Cc1ccco1)S(=O)(=O)c1cc2c(cc1Cl)NC(=O)CO2 | . | 9.9 | 1.3 | . | .
SMILES | D2 antagonist | D2 PAM-1 | D2 ag-1 | D2 PAM-2 | D2 ag-2
Cc1[nH]n2c(=O)c3c(nc2c1-c1ccccc1)CCCC3 | -17.2 | -17.8 | 3.1 | -39.4 | -2.6
N#Cc1ccccc1C[C@H](N)C(=O)NC[C@H]1O[C@@H](n2cnc3c(N)ncnc32)[C@H](O)[C@@H]1O | . | . | . | 0.6 | -2.2
CC(C)COc1ccc(C(=O)N(Cc2cccc(F)c2)C2CCS(=O)(=O)C2)cc1 (stereo unspecified) | . | -2.1 | 2.0 | . | .
COc1ccc(CNc2nc(NCc3ccc(OC)cc3)n(C(=O)c3ccccc3[N+](=O)[O-])n2)cc1 | 31.2* | 10.3 | 0.6 | -0.8 | -3.3
O=C(Nc1ccccc1)c1nc[nH]c1C(=O)NCCNC(=O)c1[nH]cnc1C(=O)Nc1ccccc1 | . | . | . | 61.0* | ?
c1cnc2c(C3NCCc4c3[nH]c3ccccc43)cccc2c1 (stereo unspecified) | 35.8* | -20.9 | -0.2 | -94.9 | -9.0
COC(=O)c1ccc(/C=C/C(=O)c2ccc(OC)c(OC)c2)cc1 | -10.5 | -5.2 | 0.8 | -33.0 | -2.1
COc1ccccc1OC(=O)CCN1c2ccccc2Sc2ccccc21 | -2.8 | 1.0 | -0.7 | 6.6 | 1.6
CCOc1cccc(C(=O)Nc2ccc(-c3nc4cc(C)cc(C)c4o3)cc2)c1 | . | 2.6 | -2.2 | . | .
Cc1ccc(NC(=O)C(C)[n+]2ccccc2)cc1[N+](=O)[O-] (stereo unspecified) | 59.9* | -18.5 | -0.2 | -18.7 | -2.9
CSc1cccc(CNC(=O)C2CCC(=O)N(CCCN3CCCC3=O)C2)c1 (stereo unspecified) | 85.7* | -23.7 | 0.2 | -0.6 | 3.9
Cn1cnc(S(=O)(=O)N2CCC(C(=O)NCc3ccccc3Cl)CC2)c1 | . | 0.9 | -0.7 | . | .
CN(C)NC(=S)Nc1cccc(Cl)c1 | 44.6* | 2.1 | 0.8 | -2.3 | 3.2
O=C(NCCc1cccs1)Nc1ccc2nc([C@@H]3O[C@H](CO)[C@@H](O)[C@H]3O)[nH]c2c1 | . | . | . | -6.3 | 8.2
Cc1c(C(=O)NCc2ccccc2CN2CCCC2)oc2ccc(F)cc12 | 58.4* | -25.7 | -0.3 | -3.2 | -0.7
COc1cccc(CNCc2cccc(Br)c2)c1OC | 35.7* | -10.2 | 1.0 | -14.7 | 6.8
O=C(NCc1cccnc1)c1cc(C2CCCCN2C(=O)c2ccc3ccccc3c2)on1 (stereo unspecified) | . | . | . | -2.4 | -6.1
CCc1ccc(OCC(=O)N(Cc2ccc(C(C)C)cc2)C2CCS(=O)(=O)C2)cc1 (stereo unspecified) | . | -5.3 | 0.2 | . | .
Clc1ccc(OCCOCCN2CCCCC2)c(Br)c1 | 76.9* | -24.5 | 0.9 | 6.0 | 1.5
Cc1ccc(N=C(NO)c2nonc2N)c(C)c1 | 8.5 | -3.8 | 0.6 | -1.6 | -0.2
CCOc1cccc(OCCOCCN(C)Cc2ccccc2)c1 | 30.4* | -37.8 | 0.1 | -30.4 | -3.3
COC(=O)c1c(NC(=O)C(=O)NCC2CCCO2)sc2c1CC(C)(C)OC2 (stereo unspecified) | 36.4* | -12.6 | -0.1 | -27.4 | -0.5
O=C(COC(=O)c1ccccc1-c1nc2ccccc2s1)NC1CCS(=O)(=O)C1 (stereo unspecified) | 32.3* | -2.8 | 0.1 | -15.3 | 0.8
NC(=O)c1nn(CC(=O)Nc2cccc(S(=O)(=O)N3CCCC3)c2)c(=O)c2ccccc12 | 44.4* | -10.3 | 0.3 | -3.3 | -0.5
Cc1cc(=O)[nH]c(SCC(=O)NCC2CCCO2)n1 (stereo unspecified) | 34.0* | -9.7 | 0.5 | -2.2 | -4.8

Source: PubChem BioAssay (National Center for Advancing Translational Sciences (NCATS))
